{
  "source": "PubChem BioAssay AID2253",
  "about": "(Southern Research Specialized Biocontainment Screening …, 2010)",
  "note": "The whole screen tested about 2,200 compounds, of which about 1,300 (59%) were called active. So high a share suggests a set chosen from earlier hits. A selection follows. Measured potencies and affinities stand elsewhere. Values without a mark were called inactive. No rule for the calls is given here.",
  "data": [
    {"test": "human monocytic cell viability reduction – S. typhimurium screen hits, cytotoxicity control for Salmonella PhoP regulon inhibitors, dose response (AID 2253)", "conditions": "THP-1 viability, CellTiter-Glo luminescence, 72 h; series mostly up to 50 µM; viability: at the top concentration", "values": [
      {"compound": "COc1ccc(NC(=O)c2sccc2SCC#N)cc1", "viability": "85.5%"},
      {"compound": "COC(=O)C1(O)CC(C(C)C)=NN1C(=O)c1ccc(Cl)cc1", "note": "(stereo not given)", "viability": "87.9%"},
      {"compound": "CCCCn1cnc2sc(-c3ccccc3)cc2c1=O", "viability": "81.9%"},
      {"compound": "CCn1cc(C(=O)O)c(=O)c2cc(F)c(N3CCNCC3)cc21", "viability": "92%"},
      {"compound": "CC(=O)Nc1ccc(C(=O)N2CCN(C(=O)c3ccco3)CC2)cc1", "viability": "91.3%"},
      {"compound": "COc1cc(OC)c(NC(=O)Nc2ccc(OC)c(OC)c2)cc1Cl", "viability": "90.3%"},
      {"compound": "CCn1cc(C(=O)O)c(=O)c2cc(F)c(N3CCN(C)CC3)cc21", "viability": "100%"},
      {"compound": "COC(=O)CCC(=O)Nc1ccc(Cl)c(Cl)c1", "viability": "102%"},
      {"compound": "O=C1OCC(CO)(CO)N=C1NNc1ccc(Cl)c(Cl)c1", "viability": "89.3%"},
      {"compound": "Cc1ccc(NC(=O)COc2ncnc3c(Cl)cc(Cl)cc23)cc1[N+](=O)[O-]", "viability": "80.3%"},
      {"compound": "CC(C)Cc1oc(C(=O)O)cc1CN", "viability": "97.5%"},
      {"compound": "Cc1ccc(CNc2oc(-c3cccs3)nc2C#N)cc1", "viability": "88.9% [at 25 µM]"},
      {"compound": "CC1C(C#N)=C(N)OC2=C1C(=O)CCC2", "note": "(stereo not given)", "viability": "98.9%"},
      {"compound": "CCCCN(CCCC)C(=O)c1cn(CC)c2cc(N3CCN(C)CC3)c(F)cc2c1=O", "viability": "91.2%"},
      {"compound": "Cc1[nH][nH]c(=O)c1C(c1ccc(O)c([N+](=O)[O-])c1)c1c(C)[nH][nH]c1=O", "viability": "93.3%"},
      {"compound": "COc1cc(CNCc2ccccn2)ccc1OCC(=O)NC(C)(C)C", "viability": "95.7%"},
      {"compound": "O=C(CN(c1ccc(F)cc1)S(=O)(=O)c1ccc2c(c1)OCCO2)NCc1cccnc1", "viability": "92.6%"},
      {"compound": "COCCn1cc(C(=O)N2CCC(C)CC2)c2c3ccccc3n(C)c2c1=O", "viability": "82.2%"},
      {"compound": "Cc1ccc(S(=O)(=O)N2CCC(C(N)=O)CC2)c(C)c1C", "viability": "87.3%"},
      {"compound": "O=C(NCc1cccs1)[C@@H]1CSC2c3ccccc3C(=O)N21", "note": "(stereo not given in full)", "viability": "97.5%"}
    ]}
  ]
}
